According to PubChem BioAssay (NCI):
The panel holds about 83,000 compounds, 20% with a hit somewhere; the sample as a whole holds those more often.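 Cell lines were cultured in 96-well plates, exposed to a single compound concentration, and assessed for percent growth 48 hours later.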 Unmarked numbers belong to inactive results. Calls of active or inactive are those of the source. How the source made its calls: active means growth percent below 10; inactive means the rest.

Experiments:
Test in all cases: NCI-60 one-dose screen, 48 h (100 = growth as untreated, 0 = no growth, -100 = all killed)
Details in all cases: 10 µM unless noted
[1] = test system: HCT-15 colon
[2] = test system: HT29 colon
[3] = test system: SNB-75 CNS
[4] = test system: SNB-19 CNS
[5] = test system: U251 CNS
[6] = test system: PC-3 prostate
[7] = test system: SK-MEL-5 melanoma
[8] = test system: UACC-62 melanoma
[9] = test system: LOX IMVI melanoma
[10] = test system: SK-MEL-28 melanoma
[11] = test system: SK-MEL-2 melanoma
[12] = test system: EKVX NSCLC
[13] = test system: SN12C renal
[14] = test system: UO-31 renal
[15] = test system: TK-10 renal
[16] = test system: ACHN renal
[17] = test system: CAKI-1 renal
[18] = test system: A498 renal
[19] = test system: CCRF-CEM leukemia
[20] = test system: MOLT-4 leukemia

Row | SMILES | growth [1] | growth [2] | growth [3] | growth [4] | growth [5] | growth [6] | growth [7] | growth [8] | growth [9] | growth [10] | growth [11] | growth [12] | growth [13] | growth [14] | growth [15] | growth [16] | growth [17] | growth [18] | growth [19] | growth [20]
1 | Cn1ccnc1C(=O)/C=C/c1ccc(CNC(=O)c2ccc(Cl)cc2)cc1 | -14.5% (active) | -16.3% (active) | 56% | 11.1% | 7.03% (active) | 19.9% | 32.6% | 5.76% (active) | -89.2% (active) | 45.2% | 91.7% | 26.4% | 17.3% | -11.3% (active) | 21.3% | 2.81% (active) | 35.9% | 21.1% | 7.64% (active) | 0.825% (active)
2 | CCCn1cnc2c(c1=N)C(c1ccc(Cl)cc1)c1sc3c(C)cccc3c1O2 (stereo not given) | 13% | 5.11% (active) | 26.7% | 26.5% | 19.4% | 6.9% (active) | 28.7% | 5.02% (active) | 19.6% | 60.9% | 33.5% | 42.7% | 17.9% | 32.2% | 93.3% | 29.1% | 29.8% | -13.1% (active) | 3.96% (active) | 15.5%
3 | Brc1ccccc1/C=N/Nc1nc(N/N=C/c2ccccc2Br)nc(N2CCOCC2)n1 | 81.1% | 74% | 132% | 101% | 96.5% | 84% | 69.6% | 102% | 103% | 99.3% | 96.3% | 80.2% | 98.8% | 78.6% | 99.4% | 93.6% | 109% | 50.2% | 80.1% | 72.6%
4 | CCOc1ccc(C(=O)Nc2ncc(Cc3ccc(F)cc3)s2)cc1 | 14.7% | -18.2% (active) | 10.2% | 29.6% | 16% | 27.4% | 33.4% | 33% | 23.7% | 61.9% | -7.6% (active) | 41.3% | 36% | 41.9% | 57.9% | 37.6% | 38% | 13.9% | 17.3% | 18.7%
5 | COc1cc2nc(Cl)nc(Nc3cccc(C4=Nc5c(N)nc(N)nc5NC(c5ccccc5)C4)c3)c2cc1OC (stereo not given) | 48.6% | 90.3% | 75% | 95.6% | 60.4% | 75.1% | 73.6% | 91.3% | 68% | 105% | 88.8% | 96.7% | 93.4% | 94.4% | 110% | 91.8% | 96.1% | 88.9% | 34.8% | 54.5%
6 | COc1ccc(-c2cc(-c3ccc(Cl)cc3)c(C#N)c(=O)n2Cc2ccc(C(=O)O)cc2)cc1 | 79% | 117% | 3.46% (active) | 90.1% | 84.3% | 68.9% | 87.2% | 18.4% | 75.7% | 60.7% | 61.9% | 98.2% | 103% | 68.1% | 116% | 102% | 70.3% | 83% | 30.7% | 53.1%
7 | CC(C)C[C@@H]1N[C@@]2(C(=O)Nc3ccccc32)[C@@H](c2ccc(F)cc2)[C@@H]1C(=O)c1ccc(O)cc1 | 93% | 105% | 96.8% | 95.1% | 97.1% | 63.6% | 93.5% | 69% | 92.4% | 103% | 102% | 79.9% | 96.5% | 58.3% | 120% | 80.1% | 67.3% | 94.5% | 85% | 77.5%
8 | O=C1Nc2ccccc2/C1=C/c1ccc(COCC2CO2)n1-c1ccc(O)cc1 (stereo not given) | 107% | 110% | 95.1% | 97.7% | 99.4% | 101% | 101% | 96% | 79.6% | 106% | 101% | 102% | 105% | 89.7% | 104% | 97% | 98.3% | 115% | 89.2% | 98.8%
